In PubChem BioAssay one finds z-score and composite z-score data, which are given here for 4 compounds.

Activity calls are given as the source filed them.

Test [1] in a line: optical density shifts of acrAB sulA E. coli – strain DRC41, OD650, 48 h, E. coli filamentation inducer project, primary screen (AID 1152).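 Further: E. coli MC1000 strain DRC41 lacking acrAB efflux pump and sulA.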 The note with it: higher = more signal, called active from +8 up or from −8 down.
Test [2] is described as follows: probe aLefty1 binding on compound microarray – biochemical, small-molecule microarray, 635/667 nm fluorescence, primary screen (AID 1153).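 Further: score merges spot fluorescence with signal-to-noise ratio from the scanned slide images.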 The note with it: higher = more signal.
Test [3] can be described thus: plasmodial surface anion channel blockers, osmotic lysis – cell-based, P. falciparum Indochina, OD700, 1 h, primary screen (AID 1154). The note with it: P. falciparum Indochina infected RBC osmotic lysis, higher = more signal, called active from +8 up or from −8 down.
Test [4] in a line: plasmodial surface anion channel blockers, osmotic lysis – cell-based, P. falciparum Indochina, OD700, 2 h, primary screen (AID 1155).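 Further: lysis reports solute entry through the parasite surface anion channel PSAC.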 The note with it: P. falciparum Indochina infected erythrocytes, higher = more signal, called active from +8 up or from −8 down.
The nature of test [5]: changes in parasitized red cell lysis, either direction – P. falciparum Indochina, OD700, 3 h, PSAC antagonist project, primary screen (AID 1156). The note with it: P. falciparum-infected erythrocytes, osmotic lysis, higher = more signal, called active from +8 up or from −8 down.
Test [6] is described as follows: plasmodial surface anion channel blockers, osmotic lysis – cell-based, P. falciparum Indochina, OD700, 18 h, primary screen (AID 1157). The settings on record: P. falciparum Indochina infected erythrocytes, osmotic lysis OD700, 18 h; higher = more signal, called active from +8 up or from −8 down.
Test [7] can be described thus: S6 kinase pathway phospho-S6 level changes – cell-based, A549, cytoblot, luminescence, serum-stimulated, primary screen (AID 1158).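 Further: serum-stimulated A549 lung adenocarcinoma cells; signal is phosphorylated S6 detected by cytoblot immunostaining with HRP secondary.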 The settings on record: 5 h, higher = more signal.
Test [8] deals with NADPH oxidase 2 (Homo sapiens) (UniProt P04839). Kind of test: compounds shifting NOX2 Amplex Red fluorescence – cell-based, HEK293-NOX2, PMA-stimulated, NOX inhibitor project, primary screen (AID 1159). Further: test concentration not given here. The note with it: 45 min, higher = more signal, called active from +8 up or from −8 down.
Sequence of NADPH oxidase 2 (Homo sapiens) (P04839 whole entry, looked up): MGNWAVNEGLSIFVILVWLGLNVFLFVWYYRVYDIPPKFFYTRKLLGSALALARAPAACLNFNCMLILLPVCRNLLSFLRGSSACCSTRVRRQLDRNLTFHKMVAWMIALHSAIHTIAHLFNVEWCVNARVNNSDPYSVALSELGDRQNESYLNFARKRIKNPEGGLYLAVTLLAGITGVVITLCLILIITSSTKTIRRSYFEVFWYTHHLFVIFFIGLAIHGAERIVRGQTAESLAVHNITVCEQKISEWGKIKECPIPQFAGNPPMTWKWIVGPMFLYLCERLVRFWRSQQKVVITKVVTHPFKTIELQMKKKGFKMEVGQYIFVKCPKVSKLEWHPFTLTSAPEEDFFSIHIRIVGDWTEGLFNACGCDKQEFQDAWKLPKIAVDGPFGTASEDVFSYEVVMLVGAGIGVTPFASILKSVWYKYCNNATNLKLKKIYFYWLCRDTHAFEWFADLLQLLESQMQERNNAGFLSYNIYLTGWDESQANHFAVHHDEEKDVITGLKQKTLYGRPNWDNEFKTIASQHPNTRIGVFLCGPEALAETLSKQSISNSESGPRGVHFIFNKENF
Test [9] deals with NADPH oxidase 4 (Homo sapiens) (UniProt Q9NPH5). Put plainly: compounds shifting NOX4 Amplex Red fluorescence – cell-based, HEK293-NOX4, tetracycline-induced, NOX inhibitor project, primary screen (AID 1160). The settings on record: HEK293-NOX4, Amplex Red H2O2 fluorescence, 45 min; higher = more signal, called active from +8 up or from −8 down.
Sequence of NADPH oxidase 4 (Homo sapiens) (Q9NPH5 whole entry, looked up): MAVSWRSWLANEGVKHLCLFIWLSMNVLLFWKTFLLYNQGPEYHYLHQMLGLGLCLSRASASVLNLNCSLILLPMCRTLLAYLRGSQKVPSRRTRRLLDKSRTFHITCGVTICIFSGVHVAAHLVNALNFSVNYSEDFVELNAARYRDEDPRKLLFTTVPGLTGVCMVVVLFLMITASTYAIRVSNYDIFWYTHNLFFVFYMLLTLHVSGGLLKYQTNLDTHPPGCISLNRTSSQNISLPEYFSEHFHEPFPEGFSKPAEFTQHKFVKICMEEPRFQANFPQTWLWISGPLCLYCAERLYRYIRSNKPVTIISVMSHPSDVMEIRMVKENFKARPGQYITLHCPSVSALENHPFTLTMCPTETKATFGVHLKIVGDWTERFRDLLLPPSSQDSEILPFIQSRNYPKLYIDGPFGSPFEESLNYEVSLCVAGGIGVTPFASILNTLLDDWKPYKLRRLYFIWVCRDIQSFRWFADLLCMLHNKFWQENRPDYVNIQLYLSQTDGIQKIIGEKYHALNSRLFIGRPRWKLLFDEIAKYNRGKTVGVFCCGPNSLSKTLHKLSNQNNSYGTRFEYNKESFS
Test [10] concerns the target NADPH oxidase 5 (Homo sapiens) (UniProt Q96PH1). Kind of test: compounds shifting NOX5 Amplex Red fluorescence – cell-based, HEK293-NOX5, NOX inhibitor project, primary screen (AID 1161). The note with it: HEK293-NOX5, ionomycin, 45 min, higher = more signal.
Test [11] in a line: compound effects on lung adenocarcinoma cell viability – A549, calcein-AM fluorescence, 48 h, basal, profiling panel (AID 1162). Further: test concentration not given here. The note with it: higher = more signal.
A short description of test [12]: compound effects on differentiated 3T3-L1 adipocyte viability – cell-based, 3T3-L1 adipocytes, calcein-AM fluorescence, 48 h, basal, profiling panel (AID 1163). Further: test concentration not given here. The settings on record: 3T3-L1 adipocytes viability, higher = more signal.
The nature of test [13]: compound effects on hepatocellular carcinoma cell viability – HepG2, calcein-AM fluorescence, 48 h, basal, profiling panel (AID 1164). Further: test concentration not given here. The settings on record: higher = more signal.
A short description of test [14]: compound effects on multiple myeloma cell viability – MM1S, calcein-AM fluorescence, 48 h, basal, profiling panel (AID 1165).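 Further: viability of MM1S multiple myeloma cells under basal unstimulated conditions; test concentration not given here.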 The settings on record: higher = more signal.
Test [15] is described as follows: calcein-AM signal in unstimulated myeloma cells – cell-based, calcein-AM fluorescence, 48 h, PK04 Diversity Set, profiling panel (AID 1166).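 Further: cells grown under basal conditions without added stimulus; test concentration not given here.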 The note with it: RPMI8226 myeloma viability, higher = more signal.
Test [16] in a line: JC-1 mitochondrial signal, unstimulated HepG2 cells – cell-based, JC-1 fluorescence, 24 h, 100 nL compound, profiling panel (AID 1167). Further: test concentration not given here. The note with it: HepG2 mitochondrial potential, higher = more signal.
Test [17] in a line: JC-1 mitochondrial signal, unstimulated adipocytes – cell-based, JC-1 fluorescence, 3T3-L1 adipocytes, 24 h, 100 nL compound, profiling panel (AID 1168). Further: test concentration not given here. The settings on record: JC-1 mitochondrial fluorescence, higher = more signal, called active from +8 up or from −8 down.
Test [18] is described as follows: JC-1 mitochondrial signal, unstimulated myeloma cells – cell-based, JC-1 fluorescence, RPMI8226, 24 h, 100 nL compound, profiling panel (AID 1169). Further: test concentration not given here. The note with it: JC-1 mitochondrial potential fluorescence, higher = more signal.
Test [19] can be described thus: JC-1 mitochondrial signal, unstimulated MM1S myeloma – cell-based, JC-1 fluorescence, 24 h, 100 nL compound, profiling panel (AID 1170). Further: test concentration not given here. The note with it: MM1S mitochondrial potential, higher = more signal.
Test [20] can be described thus: resazurin metabolic signal in A549 cells – cell-based, resazurin fluorescence, 24 h, PK04 Diversity Set, profiling panel (AID 1171). Further: test concentration not given here. The settings on record: A549 viability, higher = more signal, called active from +8 up or from −8 down. (Alamar Blue is a resazurin reagent that responds to reducing activity.)

Sequence of NADPH oxidase 5 (Homo sapiens) (Q96PH1 whole entry, looked up): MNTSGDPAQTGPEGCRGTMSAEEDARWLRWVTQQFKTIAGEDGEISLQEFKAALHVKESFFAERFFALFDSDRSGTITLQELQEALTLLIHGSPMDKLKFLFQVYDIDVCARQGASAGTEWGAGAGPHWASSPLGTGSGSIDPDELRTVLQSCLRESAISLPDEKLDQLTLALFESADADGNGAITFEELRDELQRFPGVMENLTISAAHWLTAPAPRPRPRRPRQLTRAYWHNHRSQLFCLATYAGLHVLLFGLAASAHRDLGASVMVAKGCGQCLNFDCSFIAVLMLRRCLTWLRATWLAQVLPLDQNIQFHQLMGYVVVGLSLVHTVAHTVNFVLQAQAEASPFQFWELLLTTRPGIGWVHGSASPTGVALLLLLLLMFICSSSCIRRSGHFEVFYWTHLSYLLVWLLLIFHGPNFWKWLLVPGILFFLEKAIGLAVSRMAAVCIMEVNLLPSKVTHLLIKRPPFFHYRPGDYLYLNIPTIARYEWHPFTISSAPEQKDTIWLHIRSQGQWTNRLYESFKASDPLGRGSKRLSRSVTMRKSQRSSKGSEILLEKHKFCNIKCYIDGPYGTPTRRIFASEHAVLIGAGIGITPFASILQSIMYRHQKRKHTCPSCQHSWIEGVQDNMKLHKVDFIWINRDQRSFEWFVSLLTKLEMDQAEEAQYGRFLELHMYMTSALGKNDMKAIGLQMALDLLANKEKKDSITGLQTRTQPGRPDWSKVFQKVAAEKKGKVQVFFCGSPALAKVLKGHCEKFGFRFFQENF

In the case of `CCCCC(=O)N(CCN1CCOCC1)[C@@H]1CC(C(=O)NCCO)=C[C@H](Oc2c(I)cc(CO)cc2OC)[C@H]1O`, the z-score in [1] was 1.4 (inactive); in [3], 3.89 (inactive); in test [4] it was 0.756 (inactive); in test [5], 0.098 (inactive); in test [6] it was 0.133 (inactive); in [7], -0.0612. Further, the z-score is -0.381 (inactive) in [8]; 0.577 (inactive) in [9]; 0.613 in test [10]; 1.5 in test [11]; -1.07 in test [12]; 0.569 in test [13]. Further, the z-score in test [14] was 0.135; in test [15] it was -0.157; in test [16] it was -0.959; in test [17] it was -0.716 (inactive); in test [18], -0.277; in test [19] it was -0.109. Also, the z-score in test [20] was -0.0043 (inactive). This compound displayed a composite z-score in [2] of -0.235.

As to `C=C(C(=O)CC[C@H](OC(=O)c1ccccc1-c1ccccc1C(=O)O)c1ccccc1OCCO)C(C)C`, the z-score in test [1] is 0.342 (inactive); in test [3], 6.14 (inactive); in [4], 1.12 (inactive); in test [5] it was 2.1 (inactive); in [6], 0.577 (inactive); in test [7], -0.549. For the same compound, the z-score was 2.97 (inactive) in [8]; -0.13 (inactive) in test [9]; -1.51 in [10]; 0.301 in test [11]; 1.72 in [12]; 0.255 in [13]. Moreover, the z-score in [14] is -3.44; in test [15] it was -2.35; in test [16] it was -0.266; in test [17], 0.585 (inactive); in test [18], -0.636; in test [19], 0.63. Also, the z-score in test [20] is 0.109 (inactive). This compound yielded a composite z-score in test [2] of -0.0573.

In the case of `COC(=O)[C@@]1(Cc2ccccc2CN=[N+]=[N-])N=C(c2ccc(OCCCO)cc2)O[C@H]1c1ccccc1`, the z-score was -0.571 (inactive) in test [1]; 23.6 (active) in test [3]; 19.8 (active) in test [4]; 0.882 (inactive) in test [5]; 3.64 (inactive) in test [6]; 0.216 in test [7]. Besides, the z-score in test [8] is -2.19 (inactive); in test [9], -0.348 (inactive); in test [10] it was -2.48; in [11], -2.84; in test [12], 0.658; in [13] it was -4.68. Also, the z-score in test [14] is -3.57; in test [15], -4.03; in test [16] it was -2.06; in test [17] it was 0.315 (inactive); in test [18] it was -1.01; in test [19], -2.53. The z-score in [20] is -2.6 (inactive). The compound further registered a composite z-score in test [2] of 0.105.

With `COCCOC(=O)N1C(=O)[C@@]2(c3cc(C#CCC(C(=O)OC)C(=O)OC)ccc31)[C@H](C(=O)NC[C@H](O)c1ccccc1)[C@H]1C(=O)O[C@H](c3ccccc3)[C@H](c3ccccc3)N1[C@@H]2c1ccc(OCCO)cc1`, the z-score in test [1] was 0.0789 (inactive); in [3], 7.02 (inactive); in test [4], 2.02 (inactive); in test [5], 0.53 (inactive); in test [6], 1.12 (inactive); in test [7], -0.273. The z-score in [8] is 1.41 (inactive); in test [9], 0.805 (inactive); in [10], 0.938; in [11] it was -0.248; in [12], 0.951; in [13], 0.583. In addition, the z-score in test [14] was 0.152; in test [15] it was -1.87; in test [16] it was -0.684; in test [17], 0.407 (inactive); in test [18], -0.854; in test [19] it was -0.724. For the same compound, in test [20], the z-score was -0.873 (inactive). The composite z-score in test [2] is -0.118.
